Assay results from publication PMC12431657, “Discovery and mechanistic insights of dibenzoylmethane as a broad spectrum inhibitor of coronavirus” (PLOS Pathogens, 2025).
Where a name gives a salt, the structure may show the parent alone. Read-outs that look alike come from different tables or passages of the source. Among all 3,300 compounds or so, about 60 (2%) showed an effect of 50% or more. Only a selection was taken, and strong results are over-represented in it overall.

Test system: HCoV-OC43
Parameters: species or system RD; HTS, protection from HCoV-OC43 induced cell death, luminescent cell viability (CellCounting-Lite 2.0), inhibition rate
Settings: 24 h post infection, 1 h compound pre-incubation, 10 µM, inhibitor

Compound | OC43 Inhibition rate | OC43 Inhibition rate (OC43 Inhibition rate, 24 h)
CC1(C)CC[C@]2(C(=O)O)CC[C@]3(C)C(=CC[C@@H]4[C@@]5(C)CC[C@@H](O)C(C)(C)[C@@H]5CC[C@]43C)[C@@H]2C1 [3-Epioleanolic acid] | -0.6% | –
OC1OC[C@@H](O)[C@H](O)[C@@H]1O (stereo partly drawn) [D-Lyxose] | -0.4% | –
C=C1C(=O)[C@]23[C@H](O)[C@H]1CC[C@H]2[C@@]12CO[C@]3(O)[C@@H](O)[C@@H]1C(C)(C)CC[C@@H]2O [Oridonin] | 17.2% | –
C=C1C(=O)[C@@]23[C@@H]4OC5O[C@@]2(O)[C@@H](O)[C@@H]2C(C)(C)CC[C@@H](O)[C@]52[C@@H]3CC[C@@H]14 [ponicidin] | 75.9% | –
C=C1C(=O)[C@@]23[C@H](O)C[C@@H]4C(C)(C)CC[C@H](O)[C@@]4(CO)[C@@H]2CC[C@@H]1[C@H]3O [Kamebakaurin] | -2.9% | –
CC(C)(CC(=O)O)CC(=O)O [3,3-Dimethylglutaric acid] | -0.3% | –
C/C=C(/C)C(=O)OC(C)(C)[C@@H]1Cc2c(ccc3ccc(=O)oc23)O1 [Columbianadin, columbianadin] | 107.6% | –
C/C=C(\C)C(=O)OC1c2c(ccc3ccc(=O)oc23)OC(C)(C)C1OC(=O)/C(C)=C/C (stereo not drawn) [Praeruptorin B] | 7.3% | –
C/C=C(/C)C(=O)O[C@@H]1c2c(ccc3ccc(=O)oc23)OC(C)(C)[C@@H]1OC(=O)/C(C)=C\C [(-)-Anomalin] | 32.9% | –
Nc1ccccc1C(=O)C[C@@H](N)C(=O)O [D-Kynurenine] | -6.1% | –
CCCCC/C=C\C/C=C\CCCCCCCC(=O)NCc1ccccc1 [N-Benzyllinoleamide] | 40% | –
CCCCCCCCCCCCCCCCCC(=O)NCc1ccccc1 [N-Benzyloctadecanamide] | -0.1% | –
CCCCCCCC/C=C\CCCCCCCC(=O)NCc1ccccc1 [N-Benzyloleamide] | 56.9% | –
COc1cc([C@@H]2[C@H]3CO[C@@]4(O)C(=O)[C@@H]2C=C([C@H]2Oc5cc(O)cc(O)c5C(=O)[C@@H]2O)[C@@H]34)ccc1O [Silydianin] | -0.1% | –
O=C(/C=C/c1ccccc1)OCc1ccccc1 [Benzyl cinnamate] | 2% | –
O=C(CCc1ccc(O)cc1)c1c(O)cc(O)cc1O [Phloretin] | -0.3% | –
O=C(CCCCCCCCc1ccc(O)c(O)c1)c1c(O)cccc1O [Malabaricone C] | 12.2% | –
O=C(CCCCCCCCc1ccc(O)cc1)c1c(O)cccc1O [Malabaricone B] | 54% | –
CCCCCCCCCCCCCCCCCCCCC [Heneicosane] | -0.3% | –
CO[C@H]1[C@@H](O)[C@H](O[C@@H]2[C@@H](C)O[C@@H](O[C@H]3CC[C@@]4(C)[C@@H](CC[C@@]56O[C@@]57CC[C@@H](C(C)=O)[C@@]7(C)[C@H](OC(C)=O)[C@@H](OC(=O)c5ccccc5)[C@H]46)C3)C[C@H]2OC)O[C@H](C)[C@H]1O [Tenacissoside I] | -4% | –

Compound | OC43 Inhibition rate | OC43 Inhibition rate (OC43 Inhibition rate, 24 h)
Cc1ccc(O)c(O)c1 [4-Methylcatechol] | -0.9% | –
COc1cc(O)c(C(=O)/C=C/c2ccccc2)c(O)c1 [Pinostrobin chalcone] | 0% | –
COc1cc(O)c(C(=O)/C=C/c2ccccc2)c(OC)c1 [Flavokawain B] | 58.3% | –
COc1cc(O)c(C(=O)/C=C/c2ccc(O)cc2)c(OC)c1 [Flavokawain C] | 4.2% | –
O=C(N[C@@H](c1ccccc1)[C@@H](O)C(=O)O)c1ccccc1 [N-Benzoyl-(2R,3S)-3-phenylisoserine] | 0.3% | –
C/C=C(/C)C(=O)O [Angelic acid] | -0.3% | –
CC(=O)OC/C1=C\[C@H]2[C@@H](OC(=O)/C=C/c3ccccc3)[C@@H](C)C[C@]2(OC(C)=O)C(=O)/C(C)=C/[C@@H]2[C@H](CC1)C2(C)C [Euphorbia factor L7a] | 75.3% | –
CCOC(=O)/C=C/c1ccccc1 [Ethyl cinnamate] | -1.2% | –
CC(=O)OC/C1=C/C[C@H]2[C@@H](/C=C(\C)C(=O)[C@@]3(OC(C)=O)C[C@H](C)[C@H](OC(=O)c4ccccc4)[C@@H]3[C@H]1OC(C)=O)C2(C)C [Euphorbia factor L7b] | 8.6% | –
COc1cccc(-c2oc3ccccc3c(=O)c2O)c1 [3'-Methoxyflavonol] | -2% | –
O[C@H]1[C@H]2c3cc4c(cc3CN3CC[C@H](C[C@@H]1O)[C@H]23)OCO4 [Dihydrolycorine] | 0% | –
c1cc2c(c3c1CC1c4cc5c(cc4CCN1C3)OCO5)OCO2 (racemic) [(±)-Stylopine] | -0.3% | –
O[C@H]1[C@H]2c3cc4c(cc3CN3CCC(=C[C@@H]1O)[C@H]23)OCO4 [Lycorine] | 60.9% | –
OCc1cccc2ccccc12 [1-Naphthalenemethanol] | 2.9% | –
CC(C)=CCC[C@](C)(O[C@@H]1O[C@H](CO)[C@@H](O)[C@H](O)[C@H]1O)[C@H]1CC[C@]2(C)[C@@H]1[C@H](O)C[C@@H]1[C@@]3(C)CC[C@H](O)C(C)(C)[C@@H]3CC[C@]12C [Ginsenoside C-K] | 38.7% | –
COc1cc(/C=C/C(=O)OC[C@H]2O[C@H](O[C@]3(CO)O[C@H](CO)[C@@H](O)[C@@H]3O)[C@H](O)[C@@H](O)[C@@H]2O)cc(OC)c1O [Sibiricose A1] | 2.3% | –
COc1ccc2cc1Oc1ccc(cc1)C[C@H]1c3cc(c(OC)cc3CCN1C)Oc1c(OC)c(OC)cc3c1[C@H](C2)N(C)CC3 [tetrandrine] | 79.7% | –
COc1cc2c3cc1Oc1c(OC)c(OC)cc4c1[C@@H](Cc1ccc(O)c(c1)Oc1ccc(cc1)C[C@@H]3N(C)CC2)N(C)CC4 [Berbamine] | 0% | –
COc1ccc2cc1Oc1ccc(cc1)C[C@H]1c3cc(c(OC)cc3CCN1C)Oc1c(O)c(OC)cc3c1[C@H](C2)N(C)CC3 [Fangchinoline] | 41.6% | –
Oc1ccc(CC2NCCc3cc(O)c(O)cc32)cc1 (stereo not drawn) [Higenamine (hydrochloride)] | 0.1% | –

Compound | OC43 Inhibition rate | OC43 Inhibition rate (OC43 Inhibition rate, 24 h)
Oc1ccc2[nH]ccc2c1 [5-Hydroxyindole] | 1.1% | –
COc1c2c(cc3oc(CO)cc(=O)c13)O[C@H](C(C)(C)O)C2 [Cimifugin] | 0.3% | –
OC1COC(O)CO1 (stereo not drawn) [1,4-Dioxane-2,5-diol] | 1.3% | –
CC(C)c1cc2c(c(O)c1O)[C@@]13CCCC(C)(C)[C@@H]1C[C@@H]2OC3=O [Carnosol] | -0.4% | –
COc1c(C(C)C)cc2c(c1O)[C@@]1(C(=O)O)CCCC(C)(C)[C@@H]1CC2 [12-O-Methylcarnosic acid] | 54.1% | –
CC(C)c1ccc2c(c1)CC[C@H]1[C@](C)(C(=O)O)CCC[C@]21C [Dehydroabietic acid] | -0.5% | –
COc1cc(C=CC(=O)O)cc(OC)c1O (stereo in doubt) [Sinapinic acid] | 1.1% | –
CCn1cc(C(=O)O)c(=O)c2ccc(C)nc21 [Nalidixic acid] | 0.1% | –
NC1CCN(c2nc3c(cc2F)c(=O)c(C(=O)O)cn3-c2ccc(F)cc2F)C1 (stereo not drawn) [Tosufloxacin (tosylate hydrate)] | 58.8% | –
O=C(O)C(O)c1ccc(O)c(O)c1 (stereo not drawn) [3,4-Dihydroxymandelic acid] | -0.2% | –
CC(C)=CCC/C(C)=C/Cc1cc(-c2coc3cc(O)ccc3c2=O)ccc1O [Corylifol A] | -2.2% | –
CCCC(=O)C(=O)O [2-Oxovaleric acid] | -0.9% | –
COc1ccc(/C=C/C(=O)O)cc1 [4-Methoxycinnamic acid] | – | -0.5%
CSCC[C@H](NC(C)=O)C(=O)O [N-Acetyl-L-methionine] | 0.8% | –
C[C@@H]1CC[C@@]2(OC1)O[C@H]1C[C@H]3[C@@H]4CC=C5C[C@@H](O)C[C@@H](O[C@@H]6O[C@H](C)[C@H](O)[C@H](O[C@@H]7OC[C@@H](O)[C@H](O)[C@H]7O)[C@H]6O[C@@H]6O[C@@H](C)[C@H](O)[C@@H](O)[C@H]6O)[C@]5(C)[C@H]4CC[C@]3(C)[C@H]1[C@@H]2C [Ophiopogonin D] | – | 1.6%
C[C@@H]1CC[C@@]2(OC1)O[C@H]1C[C@H]3[C@@H]4CC=C5C[C@@H](O[C@@H]6O[C@H](CO)[C@@H](O)[C@H](O)[C@H]6O[C@@H]6O[C@@H](C)[C@H](O)[C@@H](O)[C@H]6O)CC[C@]5(C)[C@H]4CC[C@]3(C)[C@H]1[C@@H]2C [Prosapogenin A] | -12% | –
C[C@@H]1CC[C@@]2(OC1)O[C@H]1C[C@H]3[C@@H]4CC=C5C[C@@H](O[C@@H]6O[C@H](CO)[C@@H](O)[C@H](O[C@@H]7O[C@H](CO)[C@@H](O)[C@H](O)[C@H]7O)[C@H]6O[C@@H]6O[C@@H](C)[C@H](O)[C@@H](O)[C@H]6O)CC[C@]5(C)[C@H]4CC[C@]3(C)[C@H]1[C@@H]2C [Gracillin] | 7% | –
C[C@@H]1CC[C@@]2(OC1)O[C@H]1C[C@H]3[C@@H]4CC=C5C[C@@H](O)C[C@@H](O[C@@H]6O[C@H](C)[C@H](O)[C@H](O[C@@H]7OC[C@@H](O)[C@H](O)[C@H]7O)[C@H]6O[C@@H]6O[C@@H](C)[C@H](O)[C@@H](O)[C@H]6O)[C@]5(C)[C@H]4CC[C@]3(C)[C@H]1[C@@H]2C [Ophiopogonin D'] | – | -0.3%
C[C@@H]1CC[C@@]2(OC1)O[C@H]1C[C@H]3[C@@H]4CC=C5C[C@@H](O)C[C@@H](O[C@@H]6O[C@H](C)[C@H](O)[C@H](O[C@@H]7OC[C@@H](O)[C@H](O)[C@H]7O)[C@H]6O[C@@H]6O[C@H](CO)[C@@H](O)[C@H](O)[C@H]6O)[C@]5(C)[C@H]4CC[C@]3(C)[C@H]1[C@@H]2C [Saponin C, from Liriope muscari] | 66.4% | –
C[C@H]1CC[C@@]2(OC1)O[C@H]1C[C@H]3[C@@H]4CC=C5C[C@@H](O[C@@H]6O[C@H](CO)[C@@H](O)[C@H](O[C@@H]7OC[C@@H](O)[C@H](O)[C@H]7O)[C@H]6O[C@@H]6O[C@@H](C)[C@H](O)[C@@H](O)[C@H]6O)CC[C@]5(C)[C@H]4CC[C@]3(C)[C@H]1[C@@H]2C [Liriope muscari baily saponins C] | 66.1% | –
